Test results as given in PubChem BioAssay (NCATS).
Records with an inconclusive call do not appear. Calls of active or inactive are those of the source. Unless noted, the call rests on the fitted dose curve; in most records, active means well fitted curve in the direction sought with a large enough effect; inconclusive means small, poorly fitted or top-dose-only effect, or another doubt; inactive means no such curve, though single readings can be large; an effect the other way counts as inactive or inconclusive.

What was measured:
[1] = S16 Schwann cell PMP22 intronic element firefly luciferase assay (AID 624032); further: nearly all actives have a fitted effect of over 30% in size
Outline: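 Rat S16 Schwann cells stably carrying firefly luciferase driven by a PMP22 intronic element, in 10% FBS, treated 24 h at 37 C. ONE-Glo luminescence normalized to PTC124 control and DMSO (0%); curves classed by r2, magnitude and activity.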

[2] = S16 Schwann cell PMP22 intronic element beta-lactamase assay (AID 624044; calls by dose curve; further: nearly all actives have a fitted effect of over 15% in size); settings: S16 rat Schwann cells, PMP22 element beta-lactamase FRET, 24 h; ratio activity, negative = inhibition: at 38.3 µM (top of the series) unless noted
Outline: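 Rat S16 Schwann cells with beta-Lac driven by a PMP22 intronic element, compound-treated 24 h at 37 °C. LiveBLAzer FRET B/G read: 460 nm normalized to potassium clavulanate vs DMSO; 535 nm FRET as viability; concentration-effect curves classified.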

ATS189 = test: qHTS profiling for inhibitors of Plasmodium falciparum proliferation (AID 504749); further: nearly all actives have a fitted effect of over 60% in size; settings: P. falciparum in erythrocytes, SYBR Green DNA, 72 h; series mostly up to 28.7 µM
Outline: (§1)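 P. falciparum-infected erythrocytes (0.3% parasitemia, 2.5% hematocrit) incubated with compound 72 h at 37 C, 5% CO2. Parasite DNA detected by SYBR Green after lysis, overnight at room temperature; normalised to 0.29 uM artemisinin and DMSO.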

ATS95 = test: as above; settings: P. falciparum in erythrocytes, SYBR Green DNA, 72 h; series mostly up to 28.7 µM
Outline: as §1

CP192 = test: as above; settings: P. falciparum in erythrocytes, SYBR Green DNA, 72 h; series mostly up to 28.7 µM
Outline: as §1

CP194 = test: as above; settings: P. falciparum in erythrocytes, SYBR Green DNA, 72 h; series mostly up to 28.7 µM
Outline: as §1

CP203 = test: as above; settings: P. falciparum in erythrocytes, SYBR Green DNA, 72 h; series mostly up to 28.7 µM
Outline: as §1

CP247 = test: as above; settings: P. falciparum in erythrocytes, SYBR Green DNA, 72 h; series mostly up to 28.7 µM
Outline: as §1

CP256 = test: as above; settings: P. falciparum in erythrocytes, SYBR Green DNA, 72 h; series mostly up to 28.7 µM
Outline: as §1

CP266 = test: as above; settings: P. falciparum in erythrocytes, SYBR Green DNA, 72 h; series mostly up to 12.8 µM
Outline: as §1

CP269 = test: as above; settings: P. falciparum in erythrocytes, SYBR Green DNA, 72 h; series mostly up to 28.7 µM
Outline: as §1

CP297 = test: as above; settings: P. falciparum in erythrocytes, SYBR Green DNA, 72 h; series mostly up to 28.7 µM
Outline: as §1

DFO2036 = test: as above; settings: P. falciparum in erythrocytes, SYBR Green DNA, 72 h; series mostly up to 28.7 µM
Outline: as §1

Dd2 = test: as above; settings: P. falciparum in erythrocytes, SYBR Green DNA, 72 h; series mostly up to 28.7 µM
Outline: as §1

FAB9 = test: as above; settings: P. falciparum in erythrocytes, SYBR Green DNA, 72 h; series mostly up to 28.7 µM
Outline: as §1

HB3 = test: as above; settings: P. falciparum in erythrocytes, SYBR Green DNA, 72 h; series mostly up to 28.7 µM
Outline: as §1

N140 = test: as above; settings: P. falciparum in erythrocytes, SYBR Green DNA, 72 h; series mostly up to 28.7 µM
Outline: as §1

PC49 = test: as above; settings: P. falciparum in erythrocytes, SYBR Green DNA, 72 h; series mostly up to 28.7 µM
Outline: as §1

[3] = S16 Schwann cell viability assay (CellTiter-Glo assay) (AID 624031);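 further: native untransfected S16 rat Schwann cells; cellular ATP luminescence as a viability measure; nearly all actives have a fitted effect of over 70% in size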
Outline: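 Cells were seeded at 500-750 per well in phenol red-free DMEM with 10% FBS and left overnight. Compounds or DMSO were pinned in, incubation ran 24 h at 37 °C/5% CO2, then CellTiter-Glo reagent was added and luminescence measured.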

CP250 = test: qHTS profiling for inhibitors of Plasmodium falciparum proliferation (AID 504749); further: nearly all actives have a fitted effect of over 60% in size; settings: P. falciparum in erythrocytes, SYBR Green DNA, 72 h; series mostly up to 12.8 µM
Outline: as §1

Measured: Potency

C#CCN(C)[C@@H](C)Cc1ccccc1
not listed: [3] | CP250
inactive: all other assays above

CN(C)C(=O)Oc1cc(OC(=O)N(C)C)cc([C@@H](O)CNC(C)(C)C)c1
inactive: all assays above

CNC[C@H](O)c1ccc(O)cc1
inactive: all assays above

CC[C@@H]1[C@@H]2C[C@H]3[C@H]4N(C)c5ccccc5[C@@]45C[C@@H]([C@@H]2[C@@H]5O)N3[C@H]1O
not listed: PC49
inactive: all other assays above

C[C@H]1CN(C2CCC(C#N)(c3ccc(F)cc3)CC2)CC[C@@]1(C(=O)O)c1ccccc1 (stereo partly drawn)
inactive: all assays above

NCC[C@H](O)C(=O)N[C@H]1C[C@@H](N)[C@@H](O[C@H]2O[C@@H](CN)[C@@H](O)[C@@H](O)[C@@H]2N)[C@@H](O[C@H]2O[C@@H](CO)[C@@H](O)[C@@H]2O)[C@@H]1O
inactive: all assays above

C[N+]1(C)[C@@H]2CC[C@H]1CC(OC(=O)[C@@H](CO)c1ccccc1)C2 (stereo partly drawn)
not listed: CP256
inactive: all other assays above

CC(C)N(CC[C@@](C(N)=O)(c1ccccc1)c1ccccn1)C(C)C
inactive: all assays above

CC(=O)OCC(=O)[C@@H]1CC[C@H]2[C@H]3CC[C@H]4C[C@@H](O)CC[C@]4(C)[C@@H]3C(=O)C[C@@]12C
inactive: all assays above

C[C@@]12CCC(=O)C=C1C=C[C@H]1[C@H]3CC[C@](O)(CCC(=O)O)[C@]3(C)CC[C@@H]12
not listed: HB3
inactive: all other assays above

CC[C@@]1(c2ccc(N)cc2)CCC(=O)NC1=O
not listed: [2]
inactive: all other assays above

CCN[C@]1(c2cccs2)CCCCC1=O
inactive: all assays above

CN(C)[C@@H]1C(=O)C(C(N)=O)=C(O)[C@]2(O)C(=O)C3=C(O)c4c(O)ccc(Cl)c4[C@](C)(O)[C@H]3C[C@@H]12
not listed: Dd2
inactive: all other assays above
